Reference: publication PMC4336329 (PLoS ONE, 2015)
The campaign covered roughly 310,000 compounds. About 14,000 (4.5%) showed an effect of 50% or more. Effects have a minus sign here. Only a selection was taken, and strong results are over-represented in it overall.

biological target: human ether-à-go-go-related gene (hERG) potassium channel (human, UniProt Q12809); assay: primary screen, population patch clamp on CHO cells stably expressing hERG; higher = less effect of the substance
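Note: peak tail current of the secondary pulse compared with the same well before compound.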

human ether-à-go-go-related gene (hERG) potassium channel, sequence (Q12809 whole entry, looked up): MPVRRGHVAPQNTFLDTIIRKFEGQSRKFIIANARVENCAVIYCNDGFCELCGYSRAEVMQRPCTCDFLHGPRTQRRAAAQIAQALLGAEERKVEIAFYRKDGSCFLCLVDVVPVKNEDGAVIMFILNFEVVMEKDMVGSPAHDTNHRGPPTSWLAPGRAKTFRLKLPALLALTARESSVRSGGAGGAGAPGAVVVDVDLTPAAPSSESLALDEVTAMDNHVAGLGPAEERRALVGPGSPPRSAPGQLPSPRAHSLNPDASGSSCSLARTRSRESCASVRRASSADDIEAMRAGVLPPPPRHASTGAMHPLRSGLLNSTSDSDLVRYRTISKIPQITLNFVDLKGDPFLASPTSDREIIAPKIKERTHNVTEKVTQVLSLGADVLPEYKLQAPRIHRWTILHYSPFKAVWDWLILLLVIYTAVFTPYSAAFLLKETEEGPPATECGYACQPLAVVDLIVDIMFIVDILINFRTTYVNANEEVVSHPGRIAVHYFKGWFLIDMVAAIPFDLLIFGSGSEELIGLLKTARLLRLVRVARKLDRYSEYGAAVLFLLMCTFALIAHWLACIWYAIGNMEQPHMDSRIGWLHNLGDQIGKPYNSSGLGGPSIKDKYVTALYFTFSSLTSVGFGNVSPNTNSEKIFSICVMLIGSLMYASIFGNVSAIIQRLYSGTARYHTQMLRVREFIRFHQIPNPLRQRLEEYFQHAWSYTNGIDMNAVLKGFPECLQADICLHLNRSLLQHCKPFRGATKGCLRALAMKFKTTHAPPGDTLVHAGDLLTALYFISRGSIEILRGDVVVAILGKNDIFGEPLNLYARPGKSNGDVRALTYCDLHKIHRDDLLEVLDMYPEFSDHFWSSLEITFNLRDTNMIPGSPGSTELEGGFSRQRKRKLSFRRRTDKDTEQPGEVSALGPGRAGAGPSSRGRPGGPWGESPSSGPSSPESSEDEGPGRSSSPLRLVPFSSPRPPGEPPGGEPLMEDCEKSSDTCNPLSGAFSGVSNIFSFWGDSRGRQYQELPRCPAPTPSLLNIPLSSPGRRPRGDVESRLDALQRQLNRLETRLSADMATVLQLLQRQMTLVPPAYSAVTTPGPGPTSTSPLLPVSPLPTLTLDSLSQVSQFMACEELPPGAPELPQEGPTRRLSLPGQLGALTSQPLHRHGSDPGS

In order of rising “hERG current change (%, negative = inhibition) at 10uM” value:
1. Cc1ccc(-c2cc(-c3ccccc3)cc(-c3ccccc3)[n+]2-c2ccccc2)cc1.[O-][Cl+3]([O-])([O-])[O-]  -82.1%
2. Cc1ccc(-c2cc(-c3ccc(C)cc3)[n+](-c3ccccc3)c(-c3ccc(C)cc3)c2)cc1.[O-][Cl+3]([O-])([O-])[O-]  -80.2%
3. Brc1ccc(-[n+]2c(-c3ccccc3)cc(-c3ccccc3)cc2-c2ccccc2)cc1.[O-][Cl+3]([O-])([O-])[O-]  -73.8%
4. Oc1ccc(-[n+]2c(-c3ccccc3)cc(-c3ccccc3)cc2-c2ccccc2)cc1.[O-][Cl+3]([O-])([O-])[O-]  -71.3%
5. O=C(CCS(=O)(=O)c1ccc(Br)cc1)N1CCCCCC1  -25.3%
6. Cc1cccc(C)c1Nc1c(-c2ccc(N3CCOCC3)cc2)nc2ncccn12  -19%
7. CCN(CCNCC(O)COCc1ccc(Cl)cc1)c1cccc(C)c1.O=C(O)C(=O)O (stereo not shown)  -18.2%
8. O=C(NCc1ccccc1)c1ccc2nc(-c3ccco3)c(-c3ccco3)nc2c1  -10.7%
9. CCC12CN3CCN(CC(C3)C1O)C2 (stereo not shown)  -6.76%
10. CC1CCN(C(=O)CSc2nnc(-c3ccc(S(=O)(=O)N4CCOCC4)cc3)n2C)CC1  -4.38%
11. Nc1ccc(-c2cnc[nH]2)cc1[N+](=O)[O-]  -0.302%
12. Clc1ccc(OCCOCCOc2cccc3cccnc23)c(Br)c1  0.0859%
13. Brc1ccc(-c2ccccc2)cc1  0.132%
14. Cc1ccc(-c2cc(-c3ccccc3)cc(-c3ccccc3)[n+]2-c2ccc(C(=O)O)cc2)cc1.[O-][Cl+3]([O-])([O-])[O-]  4.17%
15. O=C(NCc1ccc2c(c1)OCO2)c1ccc2c(=O)n(C3CCCC3)c(=O)[nH]c2c1  4.61%
16. CN(C(=O)c1ccno1)c1nnc(-c2cnccn2)s1  6.99%
17. Cc1cc(NC(=O)CSc2ccccn2)no1  11.3%
18. COc1ccc(C(=O)Nc2nc3ccc(OC)cc3s2)cc1  12.6%
19. CC(C)c1ccc(NC(=S)NN(c2ccccc2)c2ccccc2)cc1  12.7%
20. CCOc1ccc2[nH]c3nc(SCC(=O)NC4CCCC4)nnc3c2c1  14.1%
21. CN1C(=O)c2ccc(NC(=O)c3c(F)c(F)c(F)c(F)c3F)cc2C1=O  18.3%
22. CC(C)(C)NC(=S)N/N=C/c1cc(Br)c(O)c(Br)c1  29.8%
